100 compounds from PubChem BioAssay AID488977 (Johns Hopkins Ion Channel Center, 2010) can be followed below.

About 1,500 (0.48%) of roughly 310,000 compounds were called active.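 How the source made its calls: active means initial fluorescence not abnormally high and integrated response B-score, plate-corrected, over 3 SD above library mean; inactive means the rest.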 The full list was thinned out, with actives kept by preference.

High affinity choline transporter 1 (Homo sapiens), sequence (Q9GZV3 whole entry, looked up): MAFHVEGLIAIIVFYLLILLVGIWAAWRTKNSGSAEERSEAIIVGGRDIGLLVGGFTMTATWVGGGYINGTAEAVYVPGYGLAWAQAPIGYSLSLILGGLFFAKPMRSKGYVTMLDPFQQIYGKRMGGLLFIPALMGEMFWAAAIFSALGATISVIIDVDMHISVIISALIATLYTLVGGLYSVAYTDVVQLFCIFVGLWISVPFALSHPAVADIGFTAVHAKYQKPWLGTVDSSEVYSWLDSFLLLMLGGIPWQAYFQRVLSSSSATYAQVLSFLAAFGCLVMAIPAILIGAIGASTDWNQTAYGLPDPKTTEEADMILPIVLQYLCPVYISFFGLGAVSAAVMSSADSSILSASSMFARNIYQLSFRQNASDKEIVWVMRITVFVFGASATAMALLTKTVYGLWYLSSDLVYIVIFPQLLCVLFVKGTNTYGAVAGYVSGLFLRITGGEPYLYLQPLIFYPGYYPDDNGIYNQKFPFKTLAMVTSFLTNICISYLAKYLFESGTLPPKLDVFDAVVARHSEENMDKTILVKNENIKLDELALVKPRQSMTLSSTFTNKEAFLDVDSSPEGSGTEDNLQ

The assay addresses High affinity choline transporter 1 (Homo sapiens) (UniProt Q9GZV3). Put plainly: allosteric activators of human choline transporter – cell-based, membrane potential dye, choline EC20, primary screen (AID 488977). The following applies: CHT-expressing cells, at 10 µM, LV-AA mutant CHT in HEK293 cells; stronger effect = higher value.
Turning to `Cc1ccc(N2CC(C(=O)N3CCC4(CC3)CC(=O)c3ccccc3O4)CC2=O)cc1C` (stereo not given), the B-score entry is “inactive”. To `Cc1cccn2c(=O)c3cc(C(=O)N4COCC4(C)C)n(C)c3nc12` belongs “inactive”. To `COc1ccccc1C(=O)Nc1ccccc1C(=O)Nc1ccccc1` belongs “inactive”. To `CN(/N=C/c1ccccc1)C(=S)c1ccccc1` belongs “inactive”; to `O=[N+]([O-])c1ncc(Br)cc1Nc1ccccc1`, “inactive”. In the case of `COc1cc2c(cc1OC)C(C(C)C)=NC(C)(C)C2`, the B-score entry is “inactive”. To `Cc1ccccc1N1CCN(CCCOc2ccc3c(C)cc(=O)oc3c2)CC1` belongs “inactive”; to `COc1ccc(C(=NN)c2ccc(OC)cc2)cc1`, “inactive”. Take `O=C1c2ccccc2C(=O)c2c1cccc2N1CCN(Cc2ccccc2)CC1`: the B-score result was “inactive”.

For the compound `Cc1cc(C)c(S(=O)(=O)n2cc(C(C)C(N)C(=O)O)c3ccccc32)c(C)c1` (stereo not given), the B-score entry was “inactive”. The result for `COc1ccc(C(CNC(=O)c2cccc(NS(=O)(=O)c3ccc(C)c(F)c3)c2)N2CCCC2)cc1` (stereo not given) reads “inactive”; that for `c1ccc(Nc2nc(N3CCOCC3)c3ccccc3n2)cc1`, “inactive”; that for `Cc1ccc(NC(=O)CSCC(=O)Nc2sccc2C#N)cc1`, “inactive”. The result for `Cc1cc(C)cc(NC(=O)COc2coc(CN3CCN(c4ccccc4)CC3)cc2=O)c1` reads “inactive”; that for `O=C(NCC(c1ccco1)N1CCc2ccccc2C1)c1ccccc1Cl` (stereo not given), “inactive”. The result for `CCOC(=O)C1CCN(C(=O)COC(=O)C2CCN(S(=O)(=O)c3ccc4c(c3)OCCO4)CC2)CC1` reads “inactive”.

In the case of `COc1cccc(CC2(CO)CCCN(Cc3ccc(OC(F)F)cc3)C2)c1` (stereo not given), the B-score entry is “inactive”.

As to `CCCCCCCCCCOC(=O)Cn1c(COc2cccc(OC)c2)[n+](C)c2ccccc21`, the B-score was 10.7 (active).

On to `CC(=O)N1CC[n+]2c(-c3ccc([N+](=O)[O-])cc3)csc21`, for which the B-score is 7.27 (active). As to `Cc1cc(NC(=O)c2cnn3cccnc23)n(-c2ccccc2)n1`, the B-score was 6.76 (active). To `Cc1nnc(SCCCn2c(N3CCCCC3)nc3c2c(=O)[nH]c(=O)n3C)s1` belongs “inactive”; to `C=CCOc1cccc(C2C(C(=O)c3ccc(C)o3)=C(O)C(=O)N2c2nnc(C)s2)c1` (stereo not given), “inactive”. The result for `O=C1c2ccccc2S(=O)(=O)N1CC(O)Cn1c2ccccc2c2ccccc21` (stereo not given) reads “inactive”; that for `CSc1ccccc1NC(=O)c1cnc2sc(C)cn2c1=O`, “inactive”; that for `CCCCCCCCCCOC(=O)Cn1c(COc2ccc(C)cc2)[n+](C)c2ccccc21`, 9.75 (active). To `CCCCCCSc1ccc([C@@H]2[C@@H]3C(=O)N(CC)C(=O)[C@@H]3[C@]3(C(=O)OC)CCCCN23)cc1OC` belongs “inactive”; to `Cc1cc(Br)ccc1NC(=O)CN(C)C(=O)CN1C(=O)NC2(CCCC2)C1=O`, “inactive”; to `COc1ccc(S(=O)(=O)N2CCCCCC2)cc1C(=O)N(C)Cc1cccc(OC)c1OC`, “inactive”.

With `Cc1noc(C)c1CSCC(=O)Nc1ccc(Br)cc1Cl`, the B-score entry was “inactive”. The result for `O=C1c2ccccc2C(=O)c2c1cccc2N1CCN(C/C=C/c2ccccc2)CC1` reads “inactive”; that for `COc1ccccc1C(=O)NC(CCSC)C(=O)N1CCN(C/C=C/c2ccccc2)CC1` (stereo not given), “inactive”.

On to `COC(=O)[C@]1(C)N[C@H](c2ccc(-c3ccc(Cl)c(Cl)c3)cc2)[C@@H]2C(=O)N(C)C(=O)[C@@H]21`, for which the B-score entry was “inactive”. `CC1CCC2(CC1)NC(=O)N(CC(=O)c1ccc3c(c1)OCO3)C2=O` (stereo not given): the B-score entry was “inactive”. On to `CCOC(=O)C(C)Sc1nc2ccccc2c(=O)n1CC1CCCCC1` (stereo not given), for which the B-score entry was “inactive”. To `O=C(Nc1ccc(C(=O)N2CCOCC2)cc1)Nc1cccc(C(F)(F)F)c1` belongs “inactive”. To `O=C(CCCn1c(SCC(=O)c2ccc(F)cc2)nc2ccccc2c1=O)NCc1ccco1` belongs “inactive”; to `Cc1nc2ccccc2c(=O)n1CCCn1ccnc1`, 8.67 (active); to `COc1ccc(C2CC(=O)Nc3cc(C)c(C)cc32)c(OC)c1OC` (stereo not given), “inactive”.

Turning to `Cc1ccc2nc(NC(=O)CSc3nc(=O)n(CCCN(C)C)c4c3CCC4)sc2c1`, the B-score entry was “inactive”. To `O=C(c1ccccc1F)N(Cc1ccccc1)Cc1ccccc1` belongs 6.51 (active); to `Cc1ccc(OCCCn2c(=O)oc3ccccc32)cc1`, “inactive”; to `COc1ccccc1CNC(=O)C1CCN(S(=O)(=O)c2ccc3c(c2)OCCO3)CC1`, “inactive”.

In the case of `CCn1c(/C=C/Nc2ccccc2)[n+](CC)c2ccc(C(=O)OCC(F)(F)F)cc21`, the B-score was 7.01 (active). To `COc1ccc(-c2ccc3nnc(SCC(=O)Nc4ccc(NC(C)=O)cc4)n3n2)cc1` belongs “inactive”; to `COc1ccc(C(=O)NCC(c2ccco2)N2CCc3ccccc32)cc1OC` (stereo not given), “inactive”; to `C#CCOCCOCCOCCNc1nc(N2CCN(C(=O)CCCCCCCCCCNC(=O)[C@H](CCCCN)n3cc(C)nn3)CC2)nc(N2CCN(C(=O)CCCCCCCCCCNC(=O)[C@H](CO)n3cc(CCCSC)nn3)CC2)n1`, 7.24 (active). The result for `Clc1c(OCCCn2ccnc2)ccc2ccccc12` reads “inactive”. The result for `COc1cc(/C=N/NC(=O)c2cc(-c3ccccc3C)nc3ccccc23)cc(OC)c1O` reads “inactive”. `CCCc1cc(=O)oc2c(C)c(OC(C)C(=O)NCC(O)c3ccccc3)ccc12` (stereo not given): the B-score result was “inactive”. As to `Cc1ccc(CNC(=O)c2cc(-c3ccccc3C)n(CC3CC(c4cccc([N+](=O)[O-])c4)=NO3)n2)cc1` (stereo not given), the B-score entry was “inactive”.

With `COc1ccc2oc(C(=O)OCC(=O)N(CC(C)C)c3c(N)n(Cc4ccccc4)c(=O)[nH]c3=O)c(C)c2c1`, the B-score result is “inactive”. On to `COc1ccc(Nc2nnc(C)c3ccccc23)cc1`, for which the B-score result is “inactive”. To `COc1cccc(OCC(=O)Nc2ccccc2C(N)=O)c1` belongs “inactive”.

As for `COc1ccc(NC(=O)CCC(=O)N2CCN(S(=O)(=O)c3ccc(C)cc3)CC2)c(OC)c1`, the B-score result was “inactive”. To `Cn1c(=NC(=O)CSCC(=O)N2CCCCC2)sc2ccccc21` belongs “inactive”. Regarding `Nc1ccccc1SC(C[N+](=O)[O-])c1ccccc1` (stereo not given), the B-score result was “inactive”. As for `COc1nc(N=C(N)N)nc2c(C)cccc12`, the B-score was 8.19 (active). To `CC1(C)CC[C@]2(C(=O)O)CC[C@]3(C)C(=CCC4[C@@]5(C)CC[C@H](O)C(C)(C)C5[C@H](O)C[C@]43C)[C@@H]2C1` (stereo not given in full) belongs “inactive”; to `CN1CCN(c2nc(Nc3ccc(O)cc3)nc3ccccc23)CC1`, 6.97 (active). The result for `CCN(CC(=O)Nc1c(F)cccc1F)C(=O)c1ccc(-c2ccccc2)cc1` reads “inactive”; that for `CC(C)Oc1ccc(S(=O)(=O)N2CCOCC2)cc1NC(=O)C1CSC2(C)CCC(=O)N12` (stereo not given), “inactive”. To `CCCOc1ccccc1C1CC(=O)Nc2cc3c(cc21)OCO3` (stereo not given) belongs 7.15 (active).

As for `O=[N+]([O-])c1ccc(N2CCN(S(=O)(=O)c3ccc4ccccc4c3)CC2)cc1NCc1ccco1`, the B-score entry is “inactive”. The result for `COc1ccc(Cn2c(-c3ccc(Cl)cc3)c[n+]3ccccc23)cc1` reads 7.07 (active). Take `CCOC(=O)N1CCN(C(=O)c2ccc(S(=O)(=O)Nc3cccc(C(F)(F)F)c3)cc2)CC1`: the B-score entry was “inactive”. For the compound `Cc1cccc(-c2nc(Nc3ccc(O)cc3)c3ccccc3n2)c1`, the B-score entry was “inactive”. To `CCCCn1c(N)c(N(CCC(C)C)C(=O)c2ccc([N+](=O)[O-])o2)c(=O)[nH]c1=O` belongs “inactive”. The result for `O=C(NCCc1ccco1)C(=O)NCCC1CCCCN1S(=O)(=O)c1ccccc1` (stereo not given) reads “inactive”. Turning to `OCc1ccc(-c2ccccc2)c(-c2ccccc2)c1`, the B-score entry is “inactive”. The result for `Cc1nc(/N=C(\N)NC(=O)NC2CCCCC2)nc2ccccc12` reads “inactive”; that for `COc1cccc(N2CC(NC(=O)c3ccc4ccccc4c3)CC2=O)c1` (stereo not given), “inactive”. As for `COc1ccc2sc(N(CCCN(C)C)C(=O)c3ccc(S(=O)(=O)N(C)C4CCCCC4)cc3)nc2c1`, the B-score entry was “inactive”. The result for `Nc1ccccc1SCc1cc([N+](=O)[O-])cc2c1OCOC2` reads 7.8 (active); that for `O=C(N/N=C/c1cc(Br)c(O)c([N+](=O)[O-])c1)C(O)(c1ccccc1)c1ccccc1`, “inactive”. To `CCOc1cc(C(=O)Nc2ccc(S(=O)(=O)Nc3cnc4ccccc4n3)cc2)cc(OCC)c1OCC` belongs “inactive”; to `O=C(CCC1CCCCC1)Nc1cc(C(F)(F)F)ccc1N1CCOCC1`, “inactive”. To `CCn1cc(S(=O)(=O)c2cccc(C)c2)c(=O)c2cc(F)c(N3CCN(C)CC3)cc21` belongs 8.24 (active).

Consider `CCN1C(=NCCc2cccnc2)N[C@@H](c2ccccc2)C(C(=O)OC)=C1C`, for which the B-score result was “inactive”. The result for `Cc1cccn2c(=O)c3cc(C#N)c(=O)n(CCCN4CCOCC4)c3nc12` reads 7.22 (active); that for `Cc1cc(=O)oc2ccc(OCC(=O)O)cc12`, “inactive”; that for `COc1cc(C(=O)NCC(=O)NCCSc2ccc(Br)cc2)cc(OC)c1OC`, “inactive”. The result for `COc1ccc(-c2cc(C(=O)N/N=C/c3cccnc3)c3ccccc3n2)c(OC)c1` reads “inactive”. For the compound `CN1CCN(c2cc3c(cc2F)c(=O)c(C(=O)O)cn3CCF)CC1`, the B-score result was “inactive”. Turning to `O=C(Nc1ncccc1O)c1ccc(C(=O)c2ccccc2)cc1`, the B-score entry is “inactive”. To `COc1ccc(C(=O)C2CCCN(C(=O)c3ccc(OC)o3)C2)c(C)c1` (stereo not given) belongs “inactive”. Turning to `O=C(c1cc(Cl)cc(Cl)c1)N1CCC(=O)N(C(COCc2ccccc2)Cc2ccccc2)CC1` (stereo not given), the B-score result is “inactive”. To `COC(=O)c1ccc(SCc2ccccc2)nc1` belongs “inactive”; to `Nc1nonc1-n1nnc(C(=O)N/N=C/c2ccccc2O)c1CN1CCCC1`, “inactive”; to `CC(C)c1nc2sc3c(c2c(=O)n1N)CC(C)(C)OC3`, “inactive”. The result for `Cn1c(=O)n(C)c2cc(C(=O)Nc3ccc4c(c3)OCO4)ccc21` reads 6.95 (active); that for `O=C(Nc1ccc2c(c1)OCO2)c1ccc(N2C(=O)c3ccccc3C2=O)cc1`, “inactive”.

Regarding `Cc1c(CCOC(=O)c2cc([N+](=O)[O-])ccc2Cl)sc[n+]1CCCCS(=O)(=O)[O-]`, the B-score entry is “inactive”. Regarding `O=C(Nc1ccccc1N1CCN(c2ccccc2)CC1)c1cccc(F)c1`, the B-score was 7.46 (active). To `Cc1ccc(S(=O)(=O)N2CCN(C(=O)Cc3sc(C)nc3-c3ccc(F)cc3)CC2)c(C)c1` belongs “inactive”; to `COC(=O)c1c(C)[nH]c(C)c1-c1ccc([N+](=O)[O-])cc1`, “inactive”. To `CC(C)(C)Nc1nc(-c2ccccn2)nc2ccccc12` belongs 6.37 (active); to `O=C(Nc1ncccc1O)c1ccc(S(=O)(=O)N2CCCCCC2)cc1`, “inactive”; to `CCN(CC)C(=O)N(CC)Cc1ccccc1`, “inactive”. Take `Cn1c(=NC(=O)c2ccco2)sc2cccc(F)c21`: the B-score entry is “inactive”.

For the compound `CCCNC(=O)c1ccc(N2CCC3(CC2)CC(c2cccc(Br)c2)=NO3)c(NC(=O)c2ccco2)c1`, the B-score result was “inactive”.
